The list is not random: actives were taken first. Their share in the collection is about 1.8%.
Fam108B counter: blocks mouse Fam108B hydrolase in RBBP9 counter-screen. recombinant Fam108B, FP-Rh probe fluorescence polarization. inhibition, % at 9.51 µM. actives 0.33% (n = 300,000). AID 1947;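 active means inhibition above the screen mean inhibition plus 3 SD, computed separately per campaign, cut at about 18% in these data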;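 further: inhibitors lower polarization as less probe binds the enzyme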
LYPLA1 inh: counter-screen for PME1 inhibitors: inhibitors of human LYPLA1 | recombinant LYPLA1, FP-Rh probe fluorescence polarization | inhibition, % at 5.9 µM | actives 0.16% (n = 320,000) | AID 2174;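 active means inhibition above the mean of all tested compounds plus 3 SD, set per campaign, cut at about 14% in these data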;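 further: inhibitors block serine hydrolase probe labeling of LYPLA1 so polarization falls; 0% = enzyme with DMSO and 100% = wells lacking LYPLA1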
Target sequence (O75608 whole entry, looked up): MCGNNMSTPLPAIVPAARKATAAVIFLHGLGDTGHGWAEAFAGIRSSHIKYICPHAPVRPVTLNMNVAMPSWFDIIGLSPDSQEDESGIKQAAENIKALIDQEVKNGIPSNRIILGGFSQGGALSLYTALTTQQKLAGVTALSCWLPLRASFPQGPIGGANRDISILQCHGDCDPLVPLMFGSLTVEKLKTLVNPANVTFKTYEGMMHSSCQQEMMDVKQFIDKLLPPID
GSTO1 counter: blocks human GSTO1 in RBBP9 counter-screen | recombinant GSTO1, activity-based probe fluorescence polarization | actives 1.1% (n = 300,000) | P78417 | inhibition, % at 5.96 µM;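 active means inhibition above the campaign mean inhibition plus 3 SD, cut at about 35% in these data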;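 further: 0% = GSTO1-1 with DMSO and 100% = wells lacking GSTO1-1 enzyme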
Target sequence (P78417 whole entry, looked up): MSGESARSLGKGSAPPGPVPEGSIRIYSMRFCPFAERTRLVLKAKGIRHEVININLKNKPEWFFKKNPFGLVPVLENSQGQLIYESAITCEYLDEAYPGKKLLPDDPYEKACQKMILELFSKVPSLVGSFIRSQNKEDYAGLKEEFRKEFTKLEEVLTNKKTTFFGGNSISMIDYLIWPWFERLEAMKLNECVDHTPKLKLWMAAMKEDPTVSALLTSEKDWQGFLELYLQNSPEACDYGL
PME-1 inh: PME-1 (human) inhibition; recombinant PME-1, FP-Rh probe fluorescence polarization; inhibition, % at 5.9 µM; actives 0.53% (n = 320,000);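 active means inhibition above the campaign mean of all compounds plus 3 SD, cut at about 26% in these data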;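 further: competitive labeling of PME-1 active site by serine hydrolase directed probe; 0% = PME-1 with DMSO and 100% = wells lacking PME-1 enzyme; inhibitors block probe labeling so polarization falls and inhibition rises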
PAD4 FP inh: inhibitors of human PAD4; Q9UM07; AID 485272; recombinant PAD4, RCA probe fluorescence polarization; inhibition, % at 6.36 µM; actives 0.41% (n = 330,000);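 active means percent inhibition above a cutoff equal to the mean of all tested compounds plus 3 SD, cut at about 15% in these data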;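 further: 0% = PAD4 with RCA probe and DMSO and 100% = probe without PAD4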
LYPLA2 inh: counter-screen for PME1 inhibitors: inhibitors of human LYPLA2; recombinant LYPLA2, FP-Rh probe fluorescence polarization; inhibition, % at 5.9 µM; actives 0.38% (n = 320,000);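 active means inhibition above the screen-wide mean plus 3 SD, limit set per campaign, cut at about 26% in these data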;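 further: 0% = LYPLA2 with DMSO and 100% = wells lacking LYPLA2 enzyme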
Target sequence (O95372 whole entry, looked up): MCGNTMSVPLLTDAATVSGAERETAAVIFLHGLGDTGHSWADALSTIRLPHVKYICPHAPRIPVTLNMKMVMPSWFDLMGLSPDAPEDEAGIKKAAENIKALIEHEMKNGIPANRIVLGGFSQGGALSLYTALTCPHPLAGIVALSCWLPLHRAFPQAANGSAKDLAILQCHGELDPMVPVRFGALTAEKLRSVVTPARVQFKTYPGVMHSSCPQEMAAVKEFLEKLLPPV
LYPLA2 confirm: counter-screen for PME1 inhibitors: confirmation of human LYPLA2 inhibitors; recombinant LYPLA2, FP-Rh probe fluorescence polarization; inhibition, % at 5.9 µM; shares compounds with LYPLA2 inh; actives 72% (n = 1,100);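 active means mean inhibition across replicates above the hit cutoff set in the primary screen, cut at about 26% in these data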;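 further: blocked labeling of the enzyme by serine hydrolase FP-Rh probe lowers polarization; 0% = enzyme with DMSO and 100% = wells lacking LYPLA2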
LYPLA2 ABPP: LYPLA2 (human) inhibition, late stage results; shares compounds with LYPLA2 inh; AID 652029; rhLYPLA2 in mouse brain proteome, gel ABPP FP-Rh; inhibition, % at 20 µM; actives 30% (n = 150);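 active means inhibition of LYPLA2 enzyme probe labeling above about 50%, limit read from the data; inactive means inhibition below that limit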;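 further: loss of FP-Rh probe labeling of the LYPLA2 gel band measured as band density; 0% = DMSO only control band and 100% = blank gel background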
* = called active by the depositor; nt = no result shown.

SMILES	Fam108B counter	LYPLA1 inh	GSTO1 counter	PME-1 inh	PAD4 FP inh	LYPLA2 inh	LYPLA2 confirm	others
COc1ccccc1N(CC(=O)NCc1ccccc1)C(=O)CCC(=O)Nc1nccs1	-0.3	0.2	-1.7	5.2	1.6	0.3	nt
O=C1c2ccc(Oc3ccc([N+](=O)[O-])cc3)cc2C(=O)N1CCCO	0.8	4.0	-3.4	-2.3	-4.9	46.1*	49.6*
Nc1ccc(Oc2ccc([N+](=O)[O-])cc2[N+](=O)[O-])cc1	0.9	2.3	11.5	3.5	1.0	54.3*	57.5*	LYPLA2 ABPP=1.0
COc1cccc(NC(=O)C2CCN(C(=O)NC3CCCCC3)CC2)c1	4.4	0.4	4.4	-0.8	0.7	0.1	nt
O=C(CC1SC(N2CCCC2)=NC1=O)Nc1ccc(C(=O)N2CCN(c3cccc(Cl)c3)CC2)cc1 (configuration not stated)	0.3	-0.5	8.7	-1.7	-2.8	30.1*	62.3*	LYPLA2 ABPP=38.0
O=C1CC(N2CCC(c3nc4ccccc4o3)CC2)C(=O)N1c1ccc(Cl)c(C(F)(F)F)c1 (configuration not stated)	2.1	-1.1	-1.5	-3.6	-2.5	27.3*	32.8*
COc1ccc(N2CCN(C(=O)c3ccc(N(C)S(=O)(=O)c4ccc(C)cc4)cc3)CC2)cc1	-4.2	6.3	12.8	-4.3	-3.2	49.9*	55.2*	LYPLA2 ABPP=3.0
NC(=O)CN1CCN(c2cccc(Cl)c2)CC1	2.0	-1.9	2.5	1.9	-0.8	-4.3	nt
CC(C)C(=O)Nc1c(-c2ccc(Cl)cc2)c(=O)c2ccccc2n1C	-6.7	3.5	4.2	-2.4	3.8	-3.9	nt
CCCCCCC1CC(CC(=O)Nc2ccc([N+](=O)[O-])cc2)C(=O)O1 (configuration not stated)	-4.7	1.0	-3.5	4.7	-3.9	33.6*	28.0*
O=C(O)CN1C(=O)c2ccc(Oc3ccc([N+](=O)[O-])cc3)cc2C1=O	-3.0	-1.1	7.9	2.8	-3.7	4.5	nt
COc1cc(C2Oc3cc(C4Oc5cc(O)cc(O)c5C(=O)C4O)ccc3OC2CO)ccc1O (configuration not stated)	1.9	10.1	8.0	-2.1	7.2	59.8*	69.3*	LYPLA2 ABPP=75.0*
O=S(=O)(c1ccc(-c2csc(Nc3ccc(Br)cc3)n2)cc1)N1CCCC1	8.9	7.5	0.0	37.6*	0.3	53.4*	-13.2
CNC(=O)c1c(NC(=O)c2ccc(S(=O)(=O)N3CC(C)OC(C)C3)cc2)sc2c1CCN(C(C)C)C2 (configuration not stated)	1.2	1.7	5.7	-0.3	-3.6	8.5	nt
CN(CC(=O)O/N=C(\N)c1ccc([N+](=O)[O-])cc1)S(=O)(=O)c1ccccc1	1.6	-1.5	1.0	-3.6	0.2	29.3*	18.1
Cc1ccc(N/C=C(\C#N)c2ccc(OCCCF)cc2)cc1	-0.4	-2.1	5.7	12.7	4.2	65.2*	75.2*	LYPLA2 ABPP=52.0*
COc1cc(/C=C2\SC(=O)N(CC(=O)Nc3cccc(C)c3)C2=O)ccc1OC(C)C(=O)O (configuration not stated)	-5.3	-3.3	3.2	-2.8	1.9	74.4*	73.6*	LYPLA2 ABPP=80.0*
COc1ccc(-c2nc[nH]c2[N+](=O)[O-])cc1	-0.7	-4.4	9.0	5.4	1.4	-4.2	nt
CCOC(=O)N1CCN(c2ncnc3c2[nH]c2ccc(F)cc23)CC1	-0.5	-1.2	-0.9	8.4	-2.2	-3.1	nt
Cc1cc(-c2nnc3n2N=C(c2ccc(F)cc2)CS3)n[nH]1	0.2	3.9	-0.5	1.2	-0.1	-1.0	nt
Cc1nn(C)c(C)c1CN(C)C(=O)c1cc2n(n1)C(C(F)(F)F)CC(c1cccs1)N2 (configuration not stated)	3.1	-0.8	-1.2	-0.4	3.0	26.1*	10.2
CC1(C)C(=O)Nc2ccccc2N1C(=O)COC(=O)c1cccnc1Cl	nt	nt	nt	nt	3.4	nt	nt
CC(C)[C@H](NC(=O)OC(C)(C)C)c1nnc(SCC(=O)Nc2ccc(Br)cc2)o1	-3.0	0.4	-3.4	-2.6	-2.4	48.2*	54.2*
O=C(NC(=S)Nc1ccc(Cl)c(C(=O)O)c1)c1ccc(OCc2ccccc2)cc1	-3.1	7.9	-7.2	4.4	-6.8	36.5*	33.4*
CC(=O)N1CCN(C(=O)c2ccc3oc(CCCc4ccccc4)nc3c2)CC1	-0.2	2.6	0.9	5.6	-3.9	1.4	nt
SMILES	Fam108B counter	LYPLA1 inh	GSTO1 counter	PME-1 inh	PAD4 FP inh	LYPLA2 inh	LYPLA2 confirm	others
CC(=O)Nc1ccc(C(=O)OCC(=O)c2cccc([N+](=O)[O-])c2)cc1	-2.7	4.0	-2.0	1.7	-1.2	21.1	nt
COCc1cc(N2CCCCC2)nc(-c2ccccc2)n1	0.0	1.0	3.7	-1.5	1.6	-6.2	nt
COc1cccc(S(=O)(=O)NCc2ccc(C(=O)N3CCN(Cc4ccccc4)CC3)cc2)c1	4.3	1.9	-1.2	2.9	-1.7	42.8*	48.9*
COc1cc(C=NNC(=O)C(NC(=O)c2ccccc2)c2n[nH]c(=O)c3ccccc23)ccc1OCC(N)=O (configuration not stated)	nt	nt	nt	nt	nt	nt	nt	LYPLA2 ABPP=61.0*
COc1ccc(/C=C2\SC(=O)N(CC(=O)Nc3cccc(C)c3)C2=O)cc1O	-10.1	-12.8	4.0	-17.1	-0.8	40.5*	38.0*
COC(=O)CSc1nccc(C)n1	0.2	3.6	4.8	2.4	2.2	43.7*	0.6
C=CCn1c(=O)c2ccccc2n2c(SCC(=O)NCCc3ccccc3)nnc12	5.2	-2.7	-6.0	3.5	2.0	2.3	nt
Cc1ccc(OCCNC(=O)c2ccc(NC(=O)CC3SC(N4CCCC4)=NC3=O)cc2)cc1 (configuration not stated)	1.4	0.4	10.8	-1.8	4.1	45.0*	40.3*
Cc1ccc(NC(=O)CN2C(=O)S/C(=C\c3cc(C)n(-c4ccc(C(=O)O)cc4)c3C)C2=O)cc1	2.8	-5.0	-2.6	1.3	-0.7	41.7*	43.1*
Cc1cccc(C)c1NC(=O)COC(=O)c1ccccc1Nc1ccccc1	-3.0	-3.3	-5.8	-3.3	-3.9	-7.0	nt
Cc1cccc2c1NC(=O)C21OCC(CO)([N+](=O)[O-])CO1 (configuration not stated)	1.6	1.0	-3.8	-4.5	0.6	1.6	nt
CN(C)c1ccc(NC(=O)CSc2nc3ccccc3c(=O)n2C2CCCCC2)cc1	4.4	0.0	4.8	0.9	-2.4	7.8	nt
CCOc1ccc(S(=O)(=O)NCCC(=O)N(CC)CC(=O)Nc2c(F)cccc2F)cc1	0.1	0.7	11.0	-0.1	-2.2	2.7	nt
c1ccc(-c2ccc(C(c3ccccc3)n3ccnc3)cc2)cc1 (configuration not stated)	2.3	-3.9	2.9	-5.0	-3.6	27.4*	23.1
CCCc1c(C)nc(N2CCN(c3ccccc3F)CC2)[nH]c1=O	1.0	2.2	0.2	1.6	2.3	4.0	nt
CCCCC(=O)NNC(=S)NC(=O)c1ccc(C)cc1	-1.6	-0.5	-5.7	-8.0	-0.5	1.0	nt
O=C(N/N=C/c1c[nH]c2ccc(Br)cc12)c1ccn(Cc2ccc(Cl)cc2)n1	2.3	-13.2	3.5	-5.5	-2.6	-17.4	nt
